Reference: the supplement of paper PMC9694430

Test system: LOC_OS02G17970-cb001
Test: thermal shift delta Tm vs DMSO control; higher = stronger stabilization (binding)
Conditions: 12.5 µM; protein concentration 2 µM
Procedure, shortened: (§1)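 Rice kinase domain constructs were expressed in E. coli, purified, and tested by differential scanning fluorimetry with compound added in DMSO. Each well of a 96-well plate held 19.5 μl of 2 μM kinase in 100 mM potassium phosphate pH 7.5, 150 mM NaCl, 10% glycerol and 5 × SYPRO Orange, and fluorescence was read from 25°C to 95°C at 0.05°C/s. The melting temperature shift is the mean of triplicates, taken against protein with DMSO alone after Boltzmann fitting.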

Compound	thermal shift delta Tm
CCCCCCCCCCCCCCCCn1cc[n+](Cc2ccccc2)c1C	-2.91 °C
O=C(/C=C/c1ccc(O)c(O)c1)c1ccc(O)cc1O [Butein]	3.5 °C
NC(=O)c1ncn([C@@H]2O[C@H](CO)[C@@H](O)[C@H]2O)c1N [AICAR (Acadesine)]	0.71 °C
COCCOc1ccc2c(c1)ncn2-c1ccc2cccc(N3CCC(N)CC3)c2n1	0.26 °C
CCCCCCCCCCCCCCCCCCOP(=O)([O-])OC1CC[N+](C)(C)CC1 [Perifosine (KRX-0401)]	-0.45 °C
COc1ccc(-c2ccc3c(N4CCOCC4)nc(N4C[C@@H](C)O[C@@H](C)C4)nc3n2)cc1CO	0.46 °C
Cc1cc(Nc2nc(N[C@@H](C)c3ccc(F)cc3)c(C#N)cc2F)n[nH]1	0.2 °C
O=c1nc(N2CCOCC2)oc2c(-c3cccc4c3sc3ccccc34)cccc12	-0.76 °C
Cn1cc(-c2ccc3nnc(C(F)(F)c4ccc5ncccc5c4)n3n2)cn1	0.51 °C
Cc1cc(C(C)Nc2ccccc2)c2nc(N3CCOCC3)cc(=O)n2c1 (configuration not stated)	0.24 °C
COc1cc(N2CCC(N(C)C)CC2)ccc1Nc1ncc(Cl)c(Nc2ccccc2P(C)(C)=O)n1	0.5 °C
CC(C)c1cnn2c(NCc3ccccc3)cc(NCCCCCCN)nc12	0.24 °C
Cc1cc([C@@H](C)Nc2ccccc2C(=O)O)c2nc(N3CCOCC3)cc(=O)n2c1	0.98 °C
CC(C)NC(=O)C1CCC(n2c(NC(=O)c3ccc(F)cc3)nc3ccc(CN4CCC(C(C)(C)O)CC4)cc32)CC1 (configuration not stated) [Belizatinib (TSR-011)]	-0.03 °C
COc1ccc(-c2ccc3ncc4c(c3c2)n(-c2ccc(N3CCNCC3)c(C(F)(F)F)c2)c(=O)n4C)cn1	0.58 °C
CN1CCN(c2ccc3nc(-c4c(N)c5c(F)cccc5[nH]c4=O)[nH]c3c2)CC1 [Dovitinib (TKI-258, CHIR-258)]	-0.27 °C
NC(=O)c1ccc2nc(-c3ccc(Oc4ccc(Cl)cc4)cc3)[nH]c2c1 [Chk2 Inhibitor II (BML-277)]	1.17 °C
CC1(C)OCCn2c1nc1c(N3CCOCC3)nc(-c3cnc(N)nc3)nc12	0.78 °C
C=CC(=O)Nc1cccc(Nc2nc(Nc3ccc(OCCOC)cc3)ncc2F)c1	0.13 °C
NC(=O)c1cnc(N[C@@H]2CCCC[C@@H]2N)nc1Nc1cccc(-n2nccn2)c1	1.5 °C
CNC(=O)c1cc(Oc2ccc3nc(N[C@@H]4CCCC[C@H]4O)sc3c2)ccn1	0.53 °C
CCn1c2ccccc2c2cc(Nc3ccnc(NCCCN4CCOCC4)n3)ccc21	0.22 °C
CCC(=O)Nc1cccc(Oc2nc(Nc3ccc(N4CCN(C)CC4)cc3OC)ncc2Cl)c1	0.04 °C
CN1CCN(c2nc(C3=C(c4c[nH]c5ccccc45)C(=O)NC3=O)c3ccccc3n2)CC1 [Sotrastaurin]	0.29 °C
C=CCc1ccc(O)c(-c2ccc(O)c(CC=C)c2)c1 [Honokiol]	1.32 °C

Test system: LOC_OS02G45750-cb003
Test: as above
Conditions: 12.5 µM; protein concentration 2 µM
Procedure, shortened: as §1

Compound	thermal shift delta Tm
COc1ccc(CC(=O)Nc2nc3c(s2)CCc2ccccc2-3)cc1OC	1.49 °C
CNS(=O)(=O)Nc1nccc(Cc2c(C)c3ccc(Oc4ncccn4)cc3oc2=O)c1F	0.52 °C
C[C@H](NC(=O)/C(C#N)=C/c1cccc(Br)n1)c1ccccc1	-0.81 °C
COc1ccc(COc2cc3oc(=O)c4cc(C(C)O)ccc4c3cc2OC)cc1 (configuration not stated) [Palomid 529 (P529)]	-0.8 °C
CC(C)(C)Cn1c(N)nc2ccc(-c3[nH]c(C(C)(C)C)nc3-c3ccc(F)cc3)nc21	0.45 °C
COc1ccccc1-c1cc(Nc2cccc(CS(N)(=O)=O)c2)ncn1	3.96 °C
Cn1cnc(N)c2ncnc1-2 [3-Methyladenine (3-MA)]	0.36 °C
C=CC(=O)N[C@H]1CCOC[C@H]1Nc1ncc2cc(-c3c(Cl)c(OC)cc(OC)c3Cl)ccc2n1	1.19 °C
CCS(=O)(=O)Nc1ccc2c(c1)/C(=C(/Nc1ccc(CN3CCCCC3)cc1)c1ccccc1)C(=O)N2 [Hesperadin]	14.4 °C
Cc1cc(Nc2cc(N3CCN(C)CC3)nc(/C=C/c3ccccc3)n2)n[nH]1 [ENMD-2076 L-(+)-Tartaric acid]	4.88 °C
Cc1ccc(F)c(NC(=O)Nc2ccc(-c3cccc4[nH]nc(N)c34)cc2)c1 [Linifanib (ABT-869)]	0.85 °C
CO[C@H]1C[C@@H]2CC[C@@H](C)[C@@](O)(O2)C(=O)C(=O)N2CCCC[C@H]2C(=O)O[C@H]([C@H](C)C[C@@H]2CC[C@@H](OCCO)[C@H](OC)C2)CC(=O)[C@H](C)/C=C(\C)[C@@H](O)[C@@H](OC)C(=O)[C@H](C)C[C@H](C)/C=C/C=C/C=C/1C [Everolimus (RAD001)]	0.22 °C
CCCCCCCCCCCCCCCCn1cc[n+](Cc2ccccc2)c1C	-1.15 °C
O=C(/C=C/c1ccc(O)c(O)c1)c1ccc(O)cc1O [Butein]	2.94 °C
NC(=O)c1ncn([C@@H]2O[C@H](CO)[C@@H](O)[C@H]2O)c1N [AICAR (Acadesine)]	0.81 °C
COCCOc1ccc2c(c1)ncn2-c1ccc2cccc(N3CCC(N)CC3)c2n1	16.5 °C
CCCCCCCCCCCCCCCCCCOP(=O)([O-])OC1CC[N+](C)(C)CC1 [Perifosine (KRX-0401)]	-1.3 °C
COc1ccc(-c2ccc3c(N4CCOCC4)nc(N4C[C@@H](C)O[C@@H](C)C4)nc3n2)cc1CO	0.16 °C
Cc1cc(Nc2nc(N[C@@H](C)c3ccc(F)cc3)c(C#N)cc2F)n[nH]1	4.55 °C

Compound	thermal shift delta Tm
O=c1nc(N2CCOCC2)oc2c(-c3cccc4c3sc3ccccc34)cccc12	0.04 °C
Cn1cc(-c2ccc3nnc(C(F)(F)c4ccc5ncccc5c4)n3n2)cn1	0.26 °C
Cc1cc(C(C)Nc2ccccc2)c2nc(N3CCOCC3)cc(=O)n2c1 (configuration not stated)	-0.62 °C
COc1cc(N2CCC(N(C)C)CC2)ccc1Nc1ncc(Cl)c(Nc2ccccc2P(C)(C)=O)n1	2.58 °C
CC(C)c1cnn2c(NCc3ccccc3)cc(NCCCCCCN)nc12	0.67 °C
Cc1cc([C@@H](C)Nc2ccccc2C(=O)O)c2nc(N3CCOCC3)cc(=O)n2c1	0.61 °C
CC(C)NC(=O)C1CCC(n2c(NC(=O)c3ccc(F)cc3)nc3ccc(CN4CCC(C(C)(C)O)CC4)cc32)CC1 (configuration not stated) [Belizatinib (TSR-011)]	1.72 °C
COc1ccc(-c2ccc3ncc4c(c3c2)n(-c2ccc(N3CCNCC3)c(C(F)(F)F)c2)c(=O)n4C)cn1	1.22 °C
CN1CCN(c2ccc3nc(-c4c(N)c5c(F)cccc5[nH]c4=O)[nH]c3c2)CC1 [Dovitinib (TKI-258, CHIR-258)]	13 °C
NC(=O)c1ccc2nc(-c3ccc(Oc4ccc(Cl)cc4)cc3)[nH]c2c1 [Chk2 Inhibitor II (BML-277)]	-1.27 °C
CC1(C)OCCn2c1nc1c(N3CCOCC3)nc(-c3cnc(N)nc3)nc12	-0.63 °C
C=CC(=O)Nc1cccc(Nc2nc(Nc3ccc(OCCOC)cc3)ncc2F)c1	0 °C
NC(=O)c1cnc(N[C@@H]2CCCC[C@@H]2N)nc1Nc1cccc(-n2nccn2)c1	2.02 °C
CNC(=O)c1cc(Oc2ccc3nc(N[C@@H]4CCCC[C@H]4O)sc3c2)ccn1	0.99 °C
CCn1c2ccccc2c2cc(Nc3ccnc(NCCCN4CCOCC4)n3)ccc21	0.77 °C
CCC(=O)Nc1cccc(Oc2nc(Nc3ccc(N4CCN(C)CC4)cc3OC)ncc2Cl)c1	1.13 °C
CN1CCN(c2nc(C3=C(c4c[nH]c5ccccc45)C(=O)NC3=O)c3ccccc3n2)CC1 [Sotrastaurin]	1.74 °C
C=CCc1ccc(O)c(-c2ccc(O)c(CC=C)c2)c1 [Honokiol]	-0.57 °C
